The values that follow come from PubChem BioAssay (EPA / NIEHS).

The target in test [1] is rat Thyrotropin Releasing Hormone Receptor (TRH), Trhr (gene 25570) (UniProt Q01717). The test can be described thus: NVS_GPCR_rTRH: NovaScreen (NVS) G Protein-Coupled Receptor Assay for rat Thyrotropin Releasing Hormone Receptor (TRH) (AID 2283329).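 Also: hit means lower bound tracer signal versus DMSO baseline.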 The method, boiled down: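 Rat forebrain membrane prep, radioligand displacement, filter scintillation readout at 4 h. Single conc 25 uM, duplicate; actives retested as concentration series. DMSO = negative control/baseline.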
Sequence of rat Thyrotropin Releasing Hormone Receptor (TRH), Trhr (gene 25570) (Q01717 whole entry, looked up): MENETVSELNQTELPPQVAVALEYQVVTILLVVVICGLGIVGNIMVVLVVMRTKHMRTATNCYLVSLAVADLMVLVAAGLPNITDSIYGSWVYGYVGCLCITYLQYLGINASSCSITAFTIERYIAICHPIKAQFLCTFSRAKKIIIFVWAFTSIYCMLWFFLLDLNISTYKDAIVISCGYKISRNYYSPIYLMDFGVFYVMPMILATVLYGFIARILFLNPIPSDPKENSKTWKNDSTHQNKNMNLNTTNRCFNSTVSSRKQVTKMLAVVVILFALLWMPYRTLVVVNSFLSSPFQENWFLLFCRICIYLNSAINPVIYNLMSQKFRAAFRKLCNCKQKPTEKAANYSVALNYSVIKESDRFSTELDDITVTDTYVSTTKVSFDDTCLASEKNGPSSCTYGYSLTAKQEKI

Test [2] has as its target human Peripheral-type Benzodiazepine Receptor (PBR), TSPO (gene 706) (UniProt P30536). The test can be described thus: NVS_MP_hPBR: NovaScreen (NVS) Membrane Protein Assay for human Peripheral-type Benzodiazepine Receptor (PBR) (AID 2283331).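 Also: hits reduce radioligand binding relative to DMSO baseline.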 The method, boiled down:
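Using human colon-derived membranes, this one-endpoint binding test reads radioligand loss by scintillation after 1 h. Screening started at 25 uM in duplicate, with positive and negative controls on every plate, and actives moved to dose series.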

Test [3] has as its target D(1A) dopamine receptor (Homo sapiens) (UniProt P21728). The test can be described thus: NVS_GPCR_hDRD1: NovaScreen (NVS) G Protein-Coupled Receptor Assay for human Dopamine Receptor D1 (DRD1) (AID 2283269). The method, boiled down: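 HEK293-derived receptor preparation; radioligand competitive displacement; 1 h; filtration + scintillation counting. DMSO = negative control/baseline. Primary: 25 uM, duplicate; secondary: concentration–response for actives.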

Test [4] deals with human Thromboxane A2 Receptor (TXA2), TBXA2R (gene 6915) (UniProt P21731). The test can be described thus: NVS_GPCR_hTXA2: NovaScreen (NVS) G Protein-Coupled Receptor Assay for human Thromboxane A2 Receptor (TXA2) (AID 2283282).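 Also: actives reduce bound radioligand signal relative to DMSO baseline.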 Put shortly: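 Cell-free radioligand binding with human platelet-derived receptor; 1 h after dosing, filter-based scintillation counting, loss of signal vs DMSO. Primary screen in duplicate at 25 uM.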

Test [5] concerns the target Sodium channel protein type 1 subunit alpha (Rattus norvegicus) (UniProt P04774). The test can be described thus: NVS_IC_rNaCh_site2: NovaScreen (NVS) Ion Channel Assay for rat Sodium Channel, Site 2 (NaCh) (AID 2283322).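 Also: hit means loss of radioligand binding signal relative to DMSO so AC50 marks displacement.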 Put shortly:
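Initial duplicate single-point testing at 25 uM, followed by concentration-response runs for actives. Binding of radioligand to rat forebrain membranes quantified after 1 h via filter-based radiodetection.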

The target of test [6] is human Beta-secretase (BACE), BACE1 (gene 23621) (UniProt P56817). The test can be described thus: NVS_ENZ_hBACE: NovaScreen (NVS) Enzymatic Assay for human Beta-secretase (BACE) (AID 2283140).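 Also: hits are inhibitors that reduce fluorescent substrate signal versus DMSO.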 The method, boiled down:
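Enzyme activity of SF9-produced BACE1 is measured cell-free by fluorescence, 1 hour post dosing, normalised to DMSO. Screening used 25 uM in duplicate, with concentration-response follow-up for actives.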

The target in test [7] is human Dual Specificity Protein Phosphatase 3 (DUSP3), DUSP3 (gene 1845) (UniProt P51452). The test can be described thus: NVS_ENZ_hDUSP3: NovaScreen (NVS) Enzymatic Assay for human Dual Specificity Protein Phosphatase 3 (DUSP3) (AID 2283152). The method, boiled down: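 Cell-free fluorescence-intensity enzyme activity assay with recombinant protein and substrate; loss of signal fitted relative to DMSO baseline. Primary screen in duplicate at 25 uM, actives then run in concentration series; measured 0 h after dosing.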
Sequence of human Dual Specificity Protein Phosphatase 3 (DUSP3), DUSP3 (gene 1845) (P51452 whole entry, looked up): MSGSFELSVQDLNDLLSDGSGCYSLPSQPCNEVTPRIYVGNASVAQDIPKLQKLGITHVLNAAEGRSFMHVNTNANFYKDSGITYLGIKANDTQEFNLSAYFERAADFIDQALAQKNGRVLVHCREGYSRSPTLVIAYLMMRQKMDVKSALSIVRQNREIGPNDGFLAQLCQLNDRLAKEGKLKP

Test [8] deals with human Ephrin type-A Receptor 1 (EphA1), EPHA1 (gene 2041) (UniProt P21709). The test can be described thus: NVS_ENZ_hEphA1: NovaScreen (NVS) Enzymatic Assay for human Ephrin type-A Receptor 1 (EphA1) (AID 2283158).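 Also: activity is signal loss versus DMSO meaning EphA1 kinase inhibition.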 Put shortly:
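Cell-free kinase activity with recombinant protein, 1 hour after dosing; product separated by electrophoretic mobility shift, fluorescence read. Primary screen at 25 uM in duplicate; hits run as concentration-response up to 50 uM, relative to DMSO.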

Test [9] concerns the target human Matrix Metalloproteinase-9 (MMP9), MMP9 (gene 4318) (UniProt P14780). The test can be described thus: NVS_ENZ_hMMP9: NovaScreen (NVS) Enzymatic Assay for human Matrix Metalloproteinase-9 (MMP9) (AID 2283190).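 Also: cell-free recombinant MMP9 protease activity read by fluorescent substrate signal; active means inhibition seen as loss of fluorescence signal versus DMSO.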 Put shortly:
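Inhibition was scored as loss of fluorescence signal against DMSO controls. The recombinant protease was exposed to chemicals for 1 hour before reading; initial testing used 25 uM in duplicate.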

Test [10] concerns the target human Phosphoinositide 3-kinase alpha (PI3Ka), PIK3CA (gene 5290) (UniProt P42336). The test can be described thus: NVS_ENZ_hPI3Ka: NovaScreen (NVS) Enzymatic Assay for human Phosphoinositide 3-kinase alpha (PI3Ka) (AID 2283196). The method, boiled down: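 Chemicals were first screened at 25 uM in duplicate, then hits were run as concentration series up to 50 uM. Enzyme activity was measured by fluorescence after mobility-shift separation, with loss of signal relative to DMSO taken as activity.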

In test [11] the target is human Vascular Endothelial Growth Factor Receptor 1 (VEGFR1), FLT1 (gene 2321) (UniProt P17948). The test can be described thus: NVS_ENZ_hVEGFR1: NovaScreen (NVS) Enzymatic Assay for human Vascular Endothelial Growth Factor Receptor 1 (VEGFR1) (AID 2283226). Put shortly: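 Kinase activity of recombinant human VEGFR1 was read by fluorescence after electrophoretic separation of product from substrate, 1 h post-dosing; initial duplicate single-point testing at 25 uM, followed by concentration-series follow-up, with DMSO as baseline.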

Test [12] addresses human Adenosine A2a Receptor (AdoRA2a), ADORA2A (gene 135) (UniProt P29274). The test can be described thus: NVS_GPCR_hAdoRA2a: NovaScreen (NVS) G Protein-Coupled Receptor Assay for human Adenosine A2a Receptor (AdoRA2a) (AID 2283256). The method, boiled down: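 HEK293-derived receptor preparation, radioligand displacement, 1.5 h, filtration + scintillation read. Loss of bound signal scored vs DMSO. Single-point 25 uM in duplicate first, then concentration-response for actives.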

Test [13] has as its target Muscarinic acetylcholine receptor M2 (Homo sapiens) (UniProt P08172). The test can be described thus: NVS_GPCR_hM2: NovaScreen (NVS) G Protein-Coupled Receptor Assay for human Muscarinic, M2 Receptor (AID 2283273). Put shortly: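 Radioligand competition binding, cell-free, receptor from CHO; 1 h incubation; scintillation detection. Primary testing at 25 uM in duplicate.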

Test [14] addresses human Neurokinin, NK2 Receptor, TACR2 (gene 6865) (UniProt P21452). The test can be described thus: NVS_GPCR_hNK2: NovaScreen (NVS) G Protein-Coupled Receptor Assay for human Neurokinin, NK2 Receptor (AID 2283278).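 Also: actives reduce bound radioligand signal relative to DMSO baseline.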 Put shortly: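 Filter-based scintillation counting measured radioligand bound to receptor extracted from CHO cells, 4 hours after compound addition. Chemicals screened first at 25 uM in duplicate, with actives retested in concentration series relative to DMSO.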

The target in test [15] is human Opioid Receptor Mu (Opiate Mu), OPRM1 (gene 4988) (UniProt P35372). The test can be described thus: NVS_GPCR_hOpiate_mu: NovaScreen (NVS) G Protein-Coupled Receptor Assay for human Opioid Receptor Mu (Opiate Mu) (AID 2283290).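 Also: hits lower bound tracer signal versus DMSO meaning displacement of the ligand.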 Put shortly: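 CHO-derived receptor protein, cell-free; radioligand displacement, filtration + scintillation counting, read at 2.5 h. DMSO = negative control/baseline. Primary: 25 uM single conc, duplicate; secondary: concentration series.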
Sequence of human Opioid Receptor Mu (Opiate Mu), OPRM1 (gene 4988) (P35372 whole entry, looked up): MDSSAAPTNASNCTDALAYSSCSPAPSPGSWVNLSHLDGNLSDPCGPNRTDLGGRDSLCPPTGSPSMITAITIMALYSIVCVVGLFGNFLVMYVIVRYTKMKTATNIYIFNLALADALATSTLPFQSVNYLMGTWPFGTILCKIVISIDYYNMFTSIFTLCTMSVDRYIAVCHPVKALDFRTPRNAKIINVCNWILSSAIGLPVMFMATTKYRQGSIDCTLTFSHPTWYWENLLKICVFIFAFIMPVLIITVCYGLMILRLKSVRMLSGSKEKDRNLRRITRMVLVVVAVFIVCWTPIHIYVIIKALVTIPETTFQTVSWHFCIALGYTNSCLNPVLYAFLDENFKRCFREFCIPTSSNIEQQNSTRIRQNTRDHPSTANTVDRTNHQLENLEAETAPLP

In test [16] the target is rat Adrenergic Receptor, Alpha 2 (Adra2), Non-selective Binding, Adra2a (gene 25083) (UniProt P22909). The test can be described thus: NVS_GPCR_rAdra2_NonSelective: NovaScreen (NVS) G Protein-Coupled Receptor Assay for rat Adrenergic Receptor, Alpha 2 (Adra2), Non-selective Binding (AID 2283299). Put shortly:
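Filter-based scintillation counting of radioligand binding to rat cortical membrane receptors, measured 1.25 hours post-dosing; loss of signal versus DMSO indicates displacement. Initial single-concentration duplicate at 25 uM, then concentration series.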

Test [17] has as its target human Phosphodiesterase 10 (PDE10), PDE10A (gene 10846) (UniProt Q9Y233). The test can be described thus: NVS_ENZ_hPDE10: NovaScreen (NVS) Enzymatic Assay for human Phosphodiesterase 10 (PDE10) (AID 2283195). The method, boiled down:
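Readout is fluorescence intensity following electrophoretic mobility-shift separation, 1 h after dosing of isolated PDE10A protein. Hits meeting a preset threshold at 25 uM went to concentration series (max 50 uM), analysed relative to DMSO.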

Test [18] has as its target guinea pig Leukotriene D4 Receptor (LTD4), CYSLTR1 (gene 100135514) (UniProt Q2NNR5). The test can be described thus: NVS_GPCR_gLTD4: NovaScreen (NVS) G Protein-Coupled Receptor Assay for guinea pig Leukotriene D4 Receptor (LTD4) (AID 2283248). Put shortly:
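Guinea pig lung membrane preparation; bound radioligand measured by filter scintillation after 1 h, loss of signal versus DMSO marking displacement. Compounds tested at 25 uM in duplicate, hits retested to max 50 uM.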

Broadly, the AC50 is the concentration giving half of the maximal activity seen.

Records with an inconclusive call do not appear. Calls of active or inactive are those of the source. The calls were made as follows: active = hit-call score of the fitted dose curve at least 0.9, where 1 is the maximum; inconclusive = response in the unintended direction; inactive = score below 0.9.

Sequence of D(1A) dopamine receptor (Homo sapiens) (P21728 whole entry, looked up): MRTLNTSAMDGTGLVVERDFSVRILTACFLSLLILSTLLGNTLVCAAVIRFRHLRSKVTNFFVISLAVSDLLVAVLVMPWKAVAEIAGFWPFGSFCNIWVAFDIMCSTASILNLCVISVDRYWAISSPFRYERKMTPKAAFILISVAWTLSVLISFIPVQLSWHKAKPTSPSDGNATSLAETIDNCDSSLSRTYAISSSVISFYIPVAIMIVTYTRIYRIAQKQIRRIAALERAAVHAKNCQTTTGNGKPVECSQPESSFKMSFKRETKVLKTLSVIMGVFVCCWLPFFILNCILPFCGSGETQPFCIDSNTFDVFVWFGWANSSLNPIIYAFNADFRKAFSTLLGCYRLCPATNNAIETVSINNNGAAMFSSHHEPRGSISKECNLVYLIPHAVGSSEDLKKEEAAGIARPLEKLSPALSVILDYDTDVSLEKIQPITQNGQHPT
Sequence of human Matrix Metalloproteinase-9 (MMP9), MMP9 (gene 4318) (P14780 whole entry, looked up): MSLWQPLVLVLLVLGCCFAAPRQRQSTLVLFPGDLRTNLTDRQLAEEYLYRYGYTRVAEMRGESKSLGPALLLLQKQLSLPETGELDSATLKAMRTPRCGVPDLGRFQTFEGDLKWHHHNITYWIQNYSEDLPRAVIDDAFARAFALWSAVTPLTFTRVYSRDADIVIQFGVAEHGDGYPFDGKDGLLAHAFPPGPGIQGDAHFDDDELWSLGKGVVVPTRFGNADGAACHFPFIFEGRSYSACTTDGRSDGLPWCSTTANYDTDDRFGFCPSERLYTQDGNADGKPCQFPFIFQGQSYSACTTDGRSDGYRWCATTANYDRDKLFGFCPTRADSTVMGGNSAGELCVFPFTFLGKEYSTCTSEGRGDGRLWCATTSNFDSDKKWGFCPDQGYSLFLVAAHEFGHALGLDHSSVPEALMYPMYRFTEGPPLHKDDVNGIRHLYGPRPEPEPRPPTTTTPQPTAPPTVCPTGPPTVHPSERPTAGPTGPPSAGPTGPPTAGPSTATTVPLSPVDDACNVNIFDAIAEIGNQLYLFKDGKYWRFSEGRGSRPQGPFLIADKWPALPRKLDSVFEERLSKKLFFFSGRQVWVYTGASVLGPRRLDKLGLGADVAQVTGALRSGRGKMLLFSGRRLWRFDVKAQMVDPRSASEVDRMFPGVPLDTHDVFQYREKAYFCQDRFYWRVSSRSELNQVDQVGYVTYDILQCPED
Sequence of human Peripheral-type Benzodiazepine Receptor (PBR), TSPO (gene 706) (P30536 whole entry, looked up): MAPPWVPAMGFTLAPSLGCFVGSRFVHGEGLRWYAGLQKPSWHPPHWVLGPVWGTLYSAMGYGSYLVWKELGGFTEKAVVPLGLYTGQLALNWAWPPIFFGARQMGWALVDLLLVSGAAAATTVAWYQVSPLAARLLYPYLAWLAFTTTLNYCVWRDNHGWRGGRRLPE
Sequence of guinea pig Leukotriene D4 Receptor (LTD4), CYSLTR1 (gene 100135514) (Q2NNR5 whole entry, looked up): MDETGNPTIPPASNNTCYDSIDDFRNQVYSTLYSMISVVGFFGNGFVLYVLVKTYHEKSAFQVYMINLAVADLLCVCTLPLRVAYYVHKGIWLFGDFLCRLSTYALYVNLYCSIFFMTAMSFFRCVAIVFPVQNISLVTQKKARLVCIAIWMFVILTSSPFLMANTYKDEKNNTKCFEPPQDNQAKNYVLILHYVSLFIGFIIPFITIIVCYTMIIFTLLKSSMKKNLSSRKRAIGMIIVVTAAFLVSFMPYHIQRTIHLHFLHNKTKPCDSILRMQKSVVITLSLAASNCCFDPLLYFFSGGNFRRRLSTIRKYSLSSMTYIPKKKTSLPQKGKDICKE
Sequence of human Phosphodiesterase 10 (PDE10), PDE10A (gene 10846) (Q9Y233 whole entry, looked up): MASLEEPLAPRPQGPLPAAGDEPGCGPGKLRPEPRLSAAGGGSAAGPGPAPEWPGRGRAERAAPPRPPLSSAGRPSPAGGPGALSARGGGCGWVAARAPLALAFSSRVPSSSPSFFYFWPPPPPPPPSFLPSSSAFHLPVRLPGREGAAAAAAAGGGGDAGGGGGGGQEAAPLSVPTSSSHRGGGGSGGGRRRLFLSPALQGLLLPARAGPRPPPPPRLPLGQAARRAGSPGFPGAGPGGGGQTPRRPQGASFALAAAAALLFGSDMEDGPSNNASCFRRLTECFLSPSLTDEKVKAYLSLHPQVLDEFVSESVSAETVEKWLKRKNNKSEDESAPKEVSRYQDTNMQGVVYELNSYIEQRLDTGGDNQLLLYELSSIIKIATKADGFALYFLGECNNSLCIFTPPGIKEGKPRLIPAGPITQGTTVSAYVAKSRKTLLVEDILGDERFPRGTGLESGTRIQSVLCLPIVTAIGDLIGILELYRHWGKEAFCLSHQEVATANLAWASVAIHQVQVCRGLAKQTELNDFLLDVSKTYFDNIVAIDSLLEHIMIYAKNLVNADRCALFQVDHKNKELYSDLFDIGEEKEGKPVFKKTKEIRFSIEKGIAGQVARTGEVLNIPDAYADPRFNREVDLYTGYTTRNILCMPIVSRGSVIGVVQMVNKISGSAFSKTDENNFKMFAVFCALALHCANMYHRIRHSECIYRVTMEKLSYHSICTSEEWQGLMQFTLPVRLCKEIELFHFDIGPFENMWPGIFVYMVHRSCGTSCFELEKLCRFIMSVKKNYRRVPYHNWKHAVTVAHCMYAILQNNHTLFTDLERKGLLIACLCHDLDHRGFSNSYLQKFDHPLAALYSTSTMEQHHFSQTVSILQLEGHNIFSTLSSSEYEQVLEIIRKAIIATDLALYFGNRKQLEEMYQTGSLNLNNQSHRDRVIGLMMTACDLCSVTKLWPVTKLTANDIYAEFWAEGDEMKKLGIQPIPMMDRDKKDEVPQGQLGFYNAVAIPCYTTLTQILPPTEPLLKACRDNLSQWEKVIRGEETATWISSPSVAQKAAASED
Sequence of human Phosphoinositide 3-kinase alpha (PI3Ka), PIK3CA (gene 5290) (P42336 whole entry, looked up): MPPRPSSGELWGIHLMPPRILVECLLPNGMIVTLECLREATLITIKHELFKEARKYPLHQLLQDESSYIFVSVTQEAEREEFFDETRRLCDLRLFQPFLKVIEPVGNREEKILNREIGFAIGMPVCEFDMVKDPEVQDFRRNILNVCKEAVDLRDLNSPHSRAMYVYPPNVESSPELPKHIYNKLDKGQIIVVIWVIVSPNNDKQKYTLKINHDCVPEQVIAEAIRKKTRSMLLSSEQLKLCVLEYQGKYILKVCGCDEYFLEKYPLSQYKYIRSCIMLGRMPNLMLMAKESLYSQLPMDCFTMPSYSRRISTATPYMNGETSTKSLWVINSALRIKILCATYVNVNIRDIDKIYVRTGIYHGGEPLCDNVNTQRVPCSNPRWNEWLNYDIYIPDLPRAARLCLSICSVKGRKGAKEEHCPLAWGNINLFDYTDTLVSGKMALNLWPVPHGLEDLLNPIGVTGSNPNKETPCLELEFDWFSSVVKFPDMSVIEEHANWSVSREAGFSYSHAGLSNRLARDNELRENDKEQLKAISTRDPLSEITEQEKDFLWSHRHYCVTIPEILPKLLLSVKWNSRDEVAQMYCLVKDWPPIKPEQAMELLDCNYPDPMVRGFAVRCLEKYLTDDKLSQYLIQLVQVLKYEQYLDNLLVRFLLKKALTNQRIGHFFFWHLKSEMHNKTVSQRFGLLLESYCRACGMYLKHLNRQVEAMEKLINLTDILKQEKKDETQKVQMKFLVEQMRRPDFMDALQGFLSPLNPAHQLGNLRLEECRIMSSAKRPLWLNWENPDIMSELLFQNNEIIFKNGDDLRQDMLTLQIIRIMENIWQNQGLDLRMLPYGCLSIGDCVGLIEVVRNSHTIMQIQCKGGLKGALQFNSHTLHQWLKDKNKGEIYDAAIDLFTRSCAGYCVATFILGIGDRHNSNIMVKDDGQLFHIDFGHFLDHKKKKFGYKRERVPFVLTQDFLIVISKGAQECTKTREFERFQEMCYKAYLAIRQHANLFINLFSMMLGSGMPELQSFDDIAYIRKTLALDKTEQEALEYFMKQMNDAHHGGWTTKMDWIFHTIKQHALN

With `CC(CCl)OP(=O)(OC(C)CCl)OC(C)CCl` (configuration not stated), the outcome in test [1] was inactive. The AC50 in test [2] was 23.8 µM (active).

`Nc1ccc(Oc2cccc(Oc3ccc(N)cc3)c2)cc1`: the result in test [3] and in [4] was inactive. Also, the half-maximal activity concentration (AC50) in [5] was 12.1 µM (active).

On to `CCCCCCCCCCCCCCCC[N+](C)(C)Cc1ccccc1`, for which the AC50 was 6.34 µM (active) in test [6]; 4.22 µM (active) in test [7]; 16.4 µM (active) in test [12]; 1.57 µM (active) in test [3]; 0.584 µM (active) in test [13]; 2.11 µM (active) in test [14]. The half-maximal activity concentration (AC50) in [15] was 1.44 µM (active); in [16], 38.6 µM (active); in test [2] it was 41.3 µM (active). Moreover, the outcome in [8], in test [9], in test [10], in [11] and in test [5] was inactive.

For `CCCCCCC(C)OC(=O)CCCCC(=O)OC(C)CCCCCC` (configuration not stated), in [2], the AC50 is 10.2 µM (active).

For the compound `CO[Si](OC)(c1ccccc1)c1ccccc1`, the compound was called inactive in [17]. Besides, the AC50 in test [3] is 45.6 µM (active).

Turning to `O=C(OCCOCCOCCOC(=O)c1ccccc1)c1ccccc1`, the AC50 in test [2] was 9.76 µM (active).

Regarding `CCCCCCOC(=O)c1ccccc1`, the compound was called inactive in test [1].

Consider `c1ccc(-c2ccccc2-c2ccccc2)cc1`, for which, in test [18], the outcome was inactive.

With `C#C[C@]1(O)CC[C@H]2[C@@H]3CCc4cc(OC)ccc4[C@H]3CC[C@@]21C`, the call in test [15], in [5] and in test [1] was inactive.

Turning to `CCCCC(CC)COP(=O)(O)OCC(CC)CCCC` (configuration not stated), the outcome in test [1] was inactive.

Take `Cc1cc(C)cc(O)c1`: the result in test [15] was inactive.

Take `CCCCCC=O`: the AC50 in test [9] is 1.86 µM (active).

`O[Si](c1ccccc1)(c1ccccc1)c1ccccc1`: the outcome in test [5] was inactive.

Take `CC(C)OC(=O)c1ccccc1C(=O)OC(C)C`: in [2], the AC50 was 11.5 µM (active).

For `CC(C)=CCCC(C)CCOC(=O)C(C)C` (configuration not stated), the result in [17] was inactive.

Take `CCCCOCCOCCOC(=O)CCCCC(=O)OCCOCCOCCCC`: the result in test [2] was inactive.

With `CCCCNc1ccccc1`, the AC50 in test [9] was 4.99 µM (active). The outcome in [18] was inactive.
